Compound activity from PubChem BioAssay.
DT40 TDP1 CPT – qHTS for Inhibitors of human tyrosyl-DNA phosphodiesterase 1 (TDP1): qHTS in cells in presence of CPT; chicken DT40 Tdp1-/-;hTDP1 cells + 20 nM CPT, ATP luminescence, 48 h; Potency, µM (series often up to 46.2 µM), inactives show at the top dose activity change, negative = growth inhibition, most hits filed as inhibitors; 12% of 420,000 active; note: potency is the fitted concentration of half-maximal effect; nearly all actives have a fitted effect of over 55% in size
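Cell growth measured by CellTiter-Glo luminescence after a minimum 48 h, 37 C compound exposure with 20 nM CPT in Tdp1-knockout DT40 cells stably expressing hTDP1, seeded 400/well; qHTS titration format.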
IL1B secr inh – qHTS for Inhibitors of Inflammasome Signaling: IL-1-beta AlphaLISA Primary Screen. THP-1 LPS/ATP IL-1B secretion, AlphaLISA, 16 h; active compounds read low. activity change, % at 57.5 µM. 4.7% of 360,000 active; in the data active = activity change below about -50%; inconclusive = mostly about -30% to -49%
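Secreted IL-1B measured by AlphaLISA bead assay after 16 h compound exposure of THP-1 cells; compounds (final up to 57.5 uM) added 1 h before LPS (250 ng/mL) and ATP (1.25 mM) stimulation; lower signal means less secretion.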
HT1080 IDH1KD tx – qHTS for induction of synthetic lethality in tumor cells producing 2HG: qHTS for the HT-1080-IDH1KD cell line; HT-1080 IDH1 knockdown viability, ATP luminescence, 48 h; AID 686971, 2013; 2% of 360,000 active; Potency, µM (titrated, usually from 46.1 µM), for the others: at the top dose activity, negative = toxicity, most hits filed as cytotoxic;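 note: potency is the fitted concentration of half-maximal effect; 0% = DMSO wells and -100% = cell-free medium wells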
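HT-1080-IDH1KD cells (IDH1 knocked down), 750/well in RPMI with 5% FBS, treated with compound 48 h at 37 degrees C. Viability by CellTiter-Glo luminescence, normalised to DMSO and no-cell wells; concentration-response curves classed.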
HT1080-NT tox – qHTS for induction of synthetic lethality in tumor cells producing 2HG: qHTS for the HT-1080-NT fibrosarcoma cell line | HT-1080-NT fibrosarcoma viability, CellTiter-Glo ATP luminescence, 48 h | Potency, µM (series often up to 46.1 µM), inactives show at the highest dose activity, negative = less viability, usual class: cytotoxic | 1.6% of 360,000 active | AID 686970, 2013;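 note: NT is the 2HG producing partner of a matched IDH1 knockdown line; potency is the fitted concentration of half-maximal effect; 0% = DMSO-treated cells and -100% = media-only wells without cells; nearly all actives have a fitted effect of over 55% in size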
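A 48-hour cytotoxicity screen used HT-1080-NT cells plated 2 hours before compound delivery. ATP-based CellTiter-Glo luminescence measured viability, normalized to DMSO and no-cell controls.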
TDP1 cell noCPT – qHTS for Inhibitors of human tyrosyl-DNA phosphodiesterase 1 (TDP1): qHTS in cells in absence of CPT | DT40 Tdp1-/- hTDP1 cells, no CPT, ATP luminescence, 48 h | Potency, µM (doses to about 46.2 µM), for the others: at the highest dose activity change, negative = growth inhibition, most hits filed as inhibitors | 15% of 420,000 active | AID 686978, 2013; note: potency is the fitted concentration of half-maximal effect; nearly all actives have a fitted effect of over 55% in size
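Growth kinetics read by CellTiter-Glo luminescence after ≥48 hr at 37 °C. Cells: DT40 Tdp1-/- stably carrying human TDP1, 400 per well, compound exposure in the absence of CPT (DMSO vehicle).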
Numbers without * were called inactive; ? = inconclusive; nt = not tested or not shown; [ ] = remark or other dose. Rows were chosen to be rich in hits. Some 19% of all compounds tested hit in one or more screens of this group. Unless noted, calls come from the whole dose curve; as a rule, active = well fitted curve in the direction sought with a large enough effect; inconclusive = small, poorly fitted or top-dose-only effect, or another doubt; inactive = no such curve, though single readings can be large; an effect the other way counts as inactive or inconclusive. Unless noted, % is set by controls: 0 for no effect and ±100 for the full control effect.

SMILES	DT40 TDP1 CPT	IL1B secr inh	HT1080 IDH1KD tx	HT1080-NT tox	TDP1 cell noCPT
O=C(COc1cccc(NC(=O)c2ccccc2)c1)c1ccccc1	16µM*	-8	-16%	-2%	?
Cc1ccc(N2CCN(c3nc4ccccc4n4nnnc34)CC2)c(C)c1	-1%	nt	nt	nt	9%
Cc1nc(/C=C\C(=O)O)c2cc(C)oc2n1	3%	-66*	19%	24%	-7%
COc1ccccc1-c1cn(CC[C@@H]2CC[C@H](NC(=O)C3CCC3)[C@@H](CO)O2)nn1	-12%	25	12%	-4%	-4%
CCc1cccc(CC)c1NC(=O)CN(C)S(=O)(=O)c1ccc2c(c1)n(C)c(=O)c(=O)n2C	-28%	nt	nt	nt	-16%
COc1ccc2c(c1)OC/C(=C/c1ccc(O)c(O)c1)C2=O	3.3µM*	nt	nt	nt	2.6µM*
CCOc1ccc(N2C(=O)/C(=C\c3ccccc3OC)S(=O)(=O)C2c2cccc([N+](=O)[O-])c2)cc1 (stereo not given)	15µM*	-7	1%	9%	16µM*
Nc1cc(-c2ccccc2)nn1S(=O)(=O)c1ccc(F)cc1	29µM*	-14	-7%	?	15µM*
CCOC(=O)C(C)C(C)=O (stereo not given)	6.5µM*	?	58µM*	?	6.5µM*
CC(=O)Nc1ccc(C(=O)COC(=O)CCc2ccccc2)c(F)c1	9%	10	9%	8%	16%
FC(F)(F)c1nc(N2CCCC2)ncc1-c1nnnn1-c1ccccc1	16µM*	-19	-29%	29%	23µM*
CCCc1cc(=O)n2nc(N3CCC(C(=O)Nc4c(F)c(F)c(F)c(F)c4F)CC3)sc2n1	-23%	-3	3%	11%	-19%
O=C(CSc1ncnc2nc[nH]c12)c1ccc(Cl)cc1	?	6	-69%	1%	?
COCCOC1CCN(Cc2cn(Cc3ccccc3)nc2-c2cc3ccccc3o2)CC1	?	-13	-15%	0%	16µM*
CCCn1c(N2CCN(CC(=O)c3c(C)n(C)c4ccc(OC)cc34)CC2)nc2c1c(=O)[nH]c(=O)n2C	?	-19	?	-23%	21µM*
COc1ccc(NC(=O)c2nc(S(=O)(=O)Cc3ccc(C)cc3)ncc2Cl)cc1	16µM*	nt	nt	nt	2.1µM*
O=C(NC1CCCC1)c1ccc(CSc2nc3cccnc3n2Cc2ccccc2)cc1	?	nt	nt	nt	16µM*
O=C(OCC(F)(F)C(F)F)c1ccccc1C(=O)Oc1ccc(F)cc1F	-30%	6	-4%	16%	-10%
CCCn1cnc2c(Sc3c([N+](=O)[O-])ncn3C)nc(N)nc21	-26%	-54*	-8%	-4%	?
Cc1c(C(=O)NCc2ccc(F)cc2)sc2nc(-c3ccccc3)cn12	18µM*	nt	nt	nt	?
COC(=O)c1nnn(CC(=O)Nc2cc(F)ccc2F)c1C(=O)OC	10%	nt	nt	nt	0%
CCOc1ccc(N2C(=O)CC(Sc3nccc(C)n3)C2=O)cc1 (stereo not given)	?	25	15%	11%	?
COc1cccc(CNC(=O)C(C)n2c(=O)cc(-c3ccccc3)c3c(C)nn(C)c32)c1 (stereo not given)	?	nt	nt	nt	-49%
COc1ccc(Cl)cc1Cn1c(C)c(C(=O)NCc2cccc(Cl)c2)sc1=O	15µM*	0	-1%	-3%	?
O=C(NCc1noc2ccccc12)Nc1ccc(F)cc1F	16µM*	nt	nt	nt	-69%
SMILES	DT40 TDP1 CPT	IL1B secr inh	HT1080 IDH1KD tx	HT1080-NT tox	TDP1 cell noCPT
N#CC1=C(N)C2=CCCC[C@H]2[C@H](c2ccccc2)C1(C#N)C#N	?	-56*	?	?	?
CC1CCCCC1NC(=O)c1ccco1 (stereo not given)	-3%	-4	25%	18%	0%
Cc1nn(-c2ccccc2)c2c1N(CC(=O)N1CCN(c3cccc(Cl)c3)CC1)C(=O)CS2	?	nt	nt	nt	21µM*
O=C(Oc1cccc2cccnc12)c1cccs1	0.92µM*	123	6.5µM*	15µM*	0.82µM*
COC(=O)C1=CN(c2ccccc2OC)C(N)=C(C#N)C1c1cccc([N+](=O)[O-])c1 (stereo not given)	0.82µM*	55	1.8µM*	2.3µM*	1.3µM*
Brc1ccc(CNc2ccc3ncccc3c2)cc1	21µM*	-13	-10%	-10%	12µM*
O=C(NC1CCCCC1)c1ccc(Cn2c(SCc3cccc(F)c3)nc3cccnc32)cc1	21µM*	nt	nt	nt	21µM*
COc1ccc(OC)c(/C=C/C(=O)Oc2ccc(C(C)=O)cc2)c1	-3%	-5	10%	11%	-25%
CCCC(=O)NC(Nc1cccc(C(F)(F)F)c1)C(Cl)(Cl)Cl (stereo not given)	?	8	?	?	21µM*
Cn1cccc1CN1CCC[C@]2(N[C@H](c3ccc(C(F)(F)F)cc3)[C@@H]3C(=O)N(Cc4ccccc4)C(=O)[C@@H]32)C1=O	-15%	?	-6%	-13%	-22%
Cc1ccc(C(=O)NC(=S)N2CCN(C(=O)OC(C)(C)C)CC2)cc1Br	18µM*	0	0%	8%	13µM*
COc1cccc(-c2cnc(-c3ccncc3)nc2C2CCN(C(=O)Cc3csc(C)n3)CC2)c1	-2%[9.04 µM]	nt	nt	nt	?
O=C(NC(=S)NNC(=O)c1ccccc1O)c1ccccc1	?	47	-25%	?	29µM*
